The nature of assay [1]: NCI Yeast Anticancer Drug Screen. Data for the rad50 strain (AID 155).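 Also: 0% = growth of vehicle-only cultures of the same strain.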 The note with it: S. cerevisiae rad50 strain growth inhibition, active compounds read high. In a few lines:
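DNA repair mutant yeast, compound exposure, growth read-out; inhibition is taken relative to vehicle.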

A short description of assay [2]: NCI Yeast Anticancer Drug Screen. Data for the mec2-1 strain (AID 157). The note with it: S. cerevisiae mec2-1 strain, active compounds read high. The method in brief: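 Each compound was tested on mec2-1 yeast, a strain altered in DNA damage repair or cell cycle control. Growth inhibition is reported relative to vehicle.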
A short description of assay [3]: NCI Yeast Anticancer Drug Screen. Data for the sgs1 mgt1 strain (AID 161).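 Also: 0% = growth of cultures given vehicle only.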 The note with it: S. cerevisiae sgs1 mgt1 strain, active compounds read high. In a few lines:
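Genetically altered yeast, compound exposure, growth inhibition relative to vehicle.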

The nature of assay [4]: NCI Yeast Anticancer Drug Screen. Data for the cln2 rad14 strain (AID 165).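 Also: 0% = growth equal to vehicle treated cultures.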 The note with it: S. cerevisiae cln2 rad14 strain, active compounds read high. The method in brief: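 Test compounds were added to cln2 rad14 yeast cultures; inhibition of growth was then determined by comparison with vehicle treatment.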
Assay [5] can be described thus: NCI Yeast Anticancer Drug Screen. Data for the bub3 strain (AID 167). The note with it: S. cerevisiae bub3 mutant strain, active compounds read high. In a few lines: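 In this screen, a yeast mutant lacking normal mitotic checkpoint function is challenged with compound. Relative growth versus vehicle gives the inhibition value.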
Assay [6] in a line: NCI Yeast Anticancer Drug Screen. Data for the mlh1 rad18 strain (AID 175). The note with it: S. cerevisiae mlh1 rad18 strain growth inhibition, active compounds read high. The method in brief:
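Inhibition values reflect reduced growth of mutant yeast versus vehicle-treated controls following compound exposure; the mutations affect DNA damage repair.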

[7] abbreviates: at 5.0 µM (retest, dose inferred, filed as 0.5).
Setting [8] is: at 50.0 µM (retest, dose inferred, filed as 5.0).

The panel holds about 79,000 compounds, 15% with a hit somewhere; the sample as a whole holds those more often. Unmarked numbers belong to inactive results. The source made the active and inactive calls. Rule as the data show it: active = growth inhibition above about 70%; inactive = the rest.

For `NSc1ccc(N)s1`, the growth inhibition in assay [1] (setting [7]) is -1%; in assay [1] (setting [8]), 11%; in assay [1] (at 50.0 µM), 37%; in assay [2] (setting [7]), 6%; in assay [2] (setting [8]) it was 12%; in assay [2] (at 50.0 µM), 28.9%. Also, the growth inhibition in assay [3] (setting [7]) was 1%; in assay [3] (setting [8]), 13%; in assay [3] (at 50.0 µM), 50.6%; in assay [4] (setting [7]), -7%; in assay [4] (setting [8]) it was 6%; in assay [4] (at 50.0 µM), 36.9%. The growth inhibition in assay [5] (setting [7]) was -3%; in assay [5] (setting [8]), 14%; in assay [5] (at 50.0 µM), 87.7% (active); in assay [6] (setting [7]), -1%; in assay [6] (setting [8]) it was 12%; in assay [6] (at 50.0 µM), 58.6%.
On to `O=C1c2ccccc2-c2cc(S)c([N+](=O)[O-])cc21`, for which the growth inhibition in assay [1] (setting [7]) is -10%; in assay [1] (setting [8]) it was 12%; in assay [1] (at 50.0 µM) it was 9.15%; in assay [2] (setting [7]), -9%; in assay [2] (setting [8]), 10%; in assay [2] (at 50.0 µM), 18.5%. The growth inhibition in assay [3] (setting [7]) was -1%; in assay [3] (setting [8]), 12%; in assay [3] (at 50.0 µM), 36.8%; in assay [4] (setting [7]) it was 1%; in assay [4] (setting [8]) it was 2%; in assay [4] (at 50.0 µM) it was 21%. Further, the growth inhibition in assay [5] (setting [7]) was 4%; in assay [5] (setting [8]), 14%; in assay [5] (at 50.0 µM), 9.45%; in assay [6] (setting [7]), -6%; in assay [6] (setting [8]), 4%; in assay [6] (at 50.0 µM) it was 18.5%.
On to `CC(=O)SC1C(=O)N(C)C(SC(C)=O)C(=O)N1C` (configuration not stated), for which the growth inhibition in assay [1] (setting [7]) was -5%; in assay [1] (setting [8]), -21%; in assay [1] (at 50.0 µM), 95.8% (active); in assay [2] (setting [7]) it was -5%; in assay [2] (setting [8]), 11%; in assay [2] (at 50.0 µM) it was 97% (active). Besides, the growth inhibition in assay [3] (setting [7]) is 0%; in assay [3] (setting [8]), 55%; in assay [3] (at 50.0 µM), 96.6% (active); in assay [4] (setting [7]), -1%; in assay [4] (setting [8]), 0%; in assay [4] (at 50.0 µM) it was 95% (active). For the same compound, the growth inhibition in assay [5] (setting [7]) is 0%; in assay [5] (setting [8]) it was -3%; in assay [5] (at 50.0 µM), 95.6% (active); in assay [6] (setting [7]), -2%; in assay [6] (setting [8]), 70% (active); in assay [6] (at 50.0 µM) it was 96.5% (active).
On to `COc1ccccc1C(c1cc2c(cc1O)OCO2)N1CCOCC1` (configuration not stated), for which the growth inhibition in assay [1] (setting [7]) was -15%; in assay [1] (setting [8]), 97% (active); in assay [1] (at 50.0 µM) it was 99% (active); in assay [2] (setting [7]) it was -20%; in assay [2] (setting [8]) it was 98% (active); in assay [2] (at 50.0 µM), 98.6% (active). Also, the growth inhibition was -8% in assay [3] (setting [7]); 98% (active) in assay [3] (setting [8]); 85.3% (active) in assay [3] (at 50.0 µM); -12% in assay [4] (setting [7]); 51% in assay [4] (setting [8]); 77.4% (active) in assay [4] (at 50.0 µM). The growth inhibition in assay [5] (setting [7]) is 15%; in assay [5] (setting [8]) it was 99% (active); in assay [5] (at 50.0 µM), 31.9%; in assay [6] (setting [7]), 6%; in assay [6] (setting [8]), 98% (active); in assay [6] (at 50.0 µM), 42.4%.
As to `COc1cc(O)c2c(c1)C(=O)C1=C(C2=O)[C@@H](C)OC(C)[C@H]1O` (some centres not stated), the growth inhibition in assay [1] (setting [7]) was 8%; in assay [1] (setting [8]) it was 96% (active); in assay [1] (at 50.0 µM) it was 53.4%; in assay [2] (setting [7]), 2%; in assay [2] (setting [8]) it was 94% (active); in assay [2] (at 50.0 µM), 6.2%. Also, the growth inhibition in assay [3] (setting [7]) is 8%; in assay [3] (setting [8]), 97% (active); in assay [3] (at 50.0 µM), -4.5%; in assay [4] (setting [7]), 1%; in assay [4] (setting [8]) it was 95% (active); in assay [4] (at 50.0 µM), -22.4%. Moreover, the growth inhibition in assay [5] (setting [7]) was 21%; in assay [5] (setting [8]), 97% (active); in assay [5] (at 50.0 µM), -2.75%; in assay [6] (setting [7]) it was 8%; in assay [6] (setting [8]), 97% (active); in assay [6] (at 50.0 µM), -6.25%.
Turning to `O=C(CSc1nnc(Cc2ccccc2)o1)Nc1cccc(Cl)c1`, the growth inhibition in assay [1] (setting [7]) was -20%; in assay [1] (setting [8]), 91% (active); in assay [1] (at 50.0 µM) it was 77% (active); in assay [2] (setting [7]) it was 14%; in assay [2] (setting [8]) it was 85% (active); in assay [2] (at 50.0 µM), 70% (active). Also, the growth inhibition in assay [3] (setting [7]) was -2%; in assay [3] (setting [8]), 86% (active); in assay [3] (at 50.0 µM), 82.2% (active); in assay [4] (setting [7]), 24%; in assay [4] (setting [8]) it was 91% (active); in assay [4] (at 50.0 µM), 78% (active). Also, the growth inhibition in assay [5] (setting [7]) is 1%; in assay [5] (setting [8]), 95% (active); in assay [5] (at 50.0 µM), 77.5% (active); in assay [6] (setting [7]), 9%; in assay [6] (setting [8]), 93% (active); in assay [6] (at 50.0 µM), 78.8% (active).
`CC/C(=N\NC(=S)SC)c1ccccn1`: the growth inhibition was 24% in assay [1] (setting [7]); 96% (active) in assay [1] (setting [8]); -13.7% in assay [1] (at 50.0 µM); 16% in assay [2] (setting [7]); 96% (active) in assay [2] (setting [8]); -5.4% in assay [2] (at 50.0 µM). In addition, the growth inhibition in assay [3] (setting [7]) is 24%; in assay [3] (setting [8]), 96% (active); in assay [3] (at 50.0 µM), 88.9% (active); in assay [4] (setting [7]), 24%; in assay [4] (setting [8]), 97% (active); in assay [4] (at 50.0 µM), 88.7% (active). Besides, the growth inhibition was 18% in assay [5] (setting [7]); 96% (active) in assay [5] (setting [8]); 86.2% (active) in assay [5] (at 50.0 µM); 25% in assay [6] (setting [7]); 96% (active) in assay [6] (setting [8]); 87% (active) in assay [6] (at 50.0 µM).
Turning to `O=[n+]1c2c(n([O-])c3ccc4ccccc4c31)-c1cccc3cccc-2c13`, the growth inhibition in assay [1] (setting [7]) is 1%; in assay [1] (setting [8]), 7%; in assay [1] (at 50.0 µM), 2.4%; in assay [2] (setting [7]), -1%; in assay [2] (setting [8]), -3%; in assay [2] (at 50.0 µM), 15.2%. Further, the growth inhibition is -4% in assay [3] (setting [7]); -5% in assay [3] (setting [8]); 11.1% in assay [3] (at 50.0 µM); 3% in assay [4] (setting [7]); -7% in assay [4] (setting [8]); 55.9% in assay [4] (at 50.0 µM). Further, the growth inhibition was -1% in assay [5] (setting [7]); -9% in assay [5] (setting [8]); 19.7% in assay [5] (at 50.0 µM); -2% in assay [6] (setting [7]); 1% in assay [6] (setting [8]); -5.75% in assay [6] (at 50.0 µM).
As for `O=C(O)CC(NC(=O)CP(=O)(O)O)C(=O)O.[NH-]C1CCCCC1[NH-].[Pt+2]` (configuration not stated), the growth inhibition in assay [1] (setting [7]) was 30%; in assay [1] (setting [8]), 24%; in assay [1] (at 50.0 µM), -2.95%; in assay [2] (setting [7]), 2%; in assay [2] (setting [8]), 3%; in assay [2] (at 50.0 µM) it was -27.1%. Besides, the growth inhibition in assay [3] (setting [7]) is 26%; in assay [3] (setting [8]) it was 11%; in assay [3] (at 50.0 µM), -27.9%; in assay [4] (setting [7]), 22%; in assay [4] (setting [8]), 16%; in assay [4] (at 50.0 µM) it was 20.8%. The growth inhibition in assay [5] (setting [7]) is 18%; in assay [5] (setting [8]), 23%; in assay [5] (at 50.0 µM), -12.2%; in assay [6] (setting [7]), 18%; in assay [6] (setting [8]), 2%; in assay [6] (at 50.0 µM), -23.1%.

The values above are taken from PubChem BioAssay (NCI).
